A selection: hits, their analogues and other compounds. The true share with any hit is near 5.5%.
RORg inh: inhibitors of mouse ROR gamma transcriptional activity; hit rate 5.4% among 310,000; Potency, µM (doses to about 53.6 µM), without a hit: at the highest dose activity change, negative = inhibition, hits mostly inhibitors; Drosophila S2 Gal4-RORgamma UAS-luciferase reporter, 20 h; P51450; further: on the % scale 0 is the no-effect control and ±100 the full control effect; nearly all actives have a fitted effect of over 60% in size
Target sequence (P51450 whole entry, looked up, the tested form may be a part): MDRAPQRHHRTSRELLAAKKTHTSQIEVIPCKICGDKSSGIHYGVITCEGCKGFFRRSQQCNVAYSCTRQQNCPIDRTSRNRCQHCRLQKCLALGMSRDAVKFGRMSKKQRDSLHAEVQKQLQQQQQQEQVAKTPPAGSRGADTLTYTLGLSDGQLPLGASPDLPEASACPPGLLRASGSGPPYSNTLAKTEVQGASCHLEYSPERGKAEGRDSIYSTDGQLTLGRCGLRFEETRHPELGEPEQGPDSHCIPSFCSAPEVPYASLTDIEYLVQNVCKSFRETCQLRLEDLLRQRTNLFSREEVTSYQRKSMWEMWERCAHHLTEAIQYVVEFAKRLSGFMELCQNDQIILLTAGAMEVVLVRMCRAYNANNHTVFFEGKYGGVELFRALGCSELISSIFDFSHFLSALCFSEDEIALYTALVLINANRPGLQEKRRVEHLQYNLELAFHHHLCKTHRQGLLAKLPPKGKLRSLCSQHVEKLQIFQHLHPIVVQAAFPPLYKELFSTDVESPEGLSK
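Stable Schneider cell line, Gal4 DNA-binding domain fused to ROR gamma, UAS-luciferase. Cmpd 1 hr RT → CuSO4 700 uM final → 20 hr RT → luciferase reagent 10 min → luminescence.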
BCR signal inh: inhibitors of chronic active B-cell receptor signaling; hit rate 0.05% among 340,000; ABC-DLBCL IkBa-CBG/CBR reporter, luminescence ratio, 4 h; Potency, µM (doses to about 46.1 µM), for the others: at the highest dose activity change, negative = inhibition, usual class: inhibitors; AID 493014; active means well fitted inhibition curve with a large enough effect in the signal ratio, with a control signal flat, not every such curve was filed as active; inconclusive means small, poorly fitted or top-dose-only effect, or effect the other way, or a change in a side signal; the % refers to the signal ratio;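 further: plate controls were basal doxycycline-induced cells for no effect and cells given 10 µM MG132 for full effect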
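TMD8 human ABC-DLBCL cells with doxycycline-inducible IκBα–green luciferase fusion and unfused red luciferase, in 0.5% FBS medium; compounds up to 46 uM, 4 h at 37C. Green/red luminescence ratio, filter-overlap corrected, fitted to concentration-response curves.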
a7 integrin act: integrin-mediated muscular dystrophy alleviation activation; hit rate 0.064% among 350,000; alpha7betagal myoblasts, beta-gal FDG fluorescence, 48 h; Potency, µM (titrated, usually from 38.3 µM), without a hit: at the top dose activation, hits mostly activators; AID 624291;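 further: 100% = response of the positive control SU9516; nearly all actives have a fitted effect of over 60% in size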
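alpha7betagal+/- myoblasts (passage 13, 250/well) treated 48 h at 37C with compounds at 1:260 dilution of DMSO stock. Lysed, then beta-galactosidase activity read as FDG fluorescence (ex 480/em 540) after 30 min, with pre-read for autofluorescence.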
uPA generation: cell surface uPA generation inhibition | hit rate 0.31% among 330,000 | Potency, µM (top dose mostly 38.3 µM), for inactives: at the highest dose activity change, negative = inhibition, most hits filed as inhibitors | cell surface uPA generation assay, qHTS | AID 540303; active means well fitted inhibition curve with a large enough effect; inconclusive means small, poorly fitted or top-dose-only effect; inactive means no such curve, though single readings can be large or run the other way; tested in mouse RAW 264.7 cells; further: on the % scale 0 is the no-effect control and ±100 the full control effect; nearly all actives have a fitted effect of over 55% in size
VP16 counter: inhibits Gal4-VP16 luciferase reporter, ROR gamma counter-screen | Drosophila S2 Gal4-VP16 UAS-luciferase, luminescence, 20 h | Potency, µM (series often up to 53.6 µM), for inactives: top-dose activity, negative = inhibition, hits mostly inhibitors | hit rate 3.5% among 310,000 | AID 2546;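 further: Gal4-VP16 expression switched on by copper sulfate through the metallothionein promoter; on the % scale 0 is the no-effect control and ±100 the full control effect; nearly all actives have a fitted effect of over 50% in size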
Mito fusion yeast: mitochondrial division inhibition or fusion activation; S. cerevisiae fusion-defective mutant growth rescue, CellTiterGlo 48 h; Potency, µM (doses to about 46.1 µM), without a hit: top-dose growth rescue (activation), actives largely listed as activators; hit rate 0.23% among 320,000; AID 485298; further: % of control where 0% means no effect; nearly all actives have a fitted effect of over 45% in size
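Compounds are tested for their ability to restore growth of mitochondrial fusion-defective yeast strains at non-permissive 37C in YPEG medium over 48 hours. Viability is quantified by luciferase luminescence.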
Active calls of the source: *; ? = inconclusive; · = no result shown; [ ] = dose if it differs, or a comment. Unless noted, the call rests on the fitted dose curve; in most records, active means well fitted curve in the direction sought with a large enough effect; inconclusive means small, poorly fitted or top-dose-only effect, or another doubt; inactive means no such curve, though single readings can be large; an effect the other way counts as inactive or inconclusive. Potency means the concentration at half of the fitted maximal effect.

SMILES	RORg inh	BCR signal inh	a7 integrin act	uPA generation	VP16 counter	Mito fusion yeast
Cc1cccn2cc(CNc3ccccc3)nc12	?	-13.3%	14.1%	·	0.8%	-7.9%
NC(=O)c1ccccc1NC(=O)c1ccc2c(c1)OCO2	-32.5%	?	0.7%	?	-3.9%	-5.0%
Cc1cccc(N2C(=O)c3cccc4c(N(C)CCO)ccc(c34)C2=O)c1	1.26µM*	?	0.0%	5.0%	-24.0%	3.3%
CCCCN(C)C(=S)Nc1ccc(Oc2ccccc2)cc1	11.2µM*	10.6%	-3.5%	-0.4%	?	17.9%
Cc1c(CCC(=O)O)c(=O)oc2cc3occ(-c4ccc(F)cc4)c3cc12	2.82µM*	?	0.8%	2.6%	?	19.8%
O=c1cc(-c2cccc(F)c2)[nH]c2ccc(Cl)cc12	?	·	·	·	-11.9%[96.6 µM]	·
CCN1C(=O)c2cccc3c(S(=O)(=O)N(C(=O)c4cccnc4)c4ccc(OC)cc4)ccc1c23	-36.0%	?	7.1%	-12.7%	?	30.0%
O=C(CCN1C(=O)[C@@H]2Cc3ccccc3CN2C1=O)N[C@@H](Cc1ccccc1)C(=O)O	-4.5%	1.9%	0.0%	5.0%	0.9%	0.1%
O=[N+]([O-])c1ccc(C[n+]2cc(-c3ccc(Cl)c(Cl)c3)n3c2CCCCC3)cc1	0.251µM*	0.0%	-10.6%	-9.9%	-15.2%	0.1%
COc1cc(C2CC(=O)c3c([nH]c(C(=O)OC4CCCCC4)c3C)C2)cc(OC)c1OC (stereo not given)	·	2.0%	·	·	·	-0.5%
COC(=O)c1ccc(NC(=S)Nc2ccc3ccccc3c2)cc1	12.6µM*	?	11.0%	0.4%	?	7.5%
O=C(C1COc2ccccc2O1)N1CCN(Cc2ccc3c(c2)OCO3)CC1 (stereo not given)	31.2%	?	22.8%	6.0%	-8.7%	7.8%
N#C/C(=C(/O)CN1C(=O)c2ccccc2C1=O)c1nc2ccccc2[nH]1	11.2µM*	1.2%	15.9%	2.9%	?	-0.6%
COc1cccc(-c2n[nH]c3c2CCC3)c1	?	14.3%	?	1.1%	27.2%	16.0%
Clc1ccc(N2CCN(Cc3cc4ccccn4n3)CC2)cc1	-29.3%	·	·	·	-2.7%	23.1µM*
O=C(NC1=NCCS1)c1csc2ccccc12	7.94µM*	-2.6%	-0.4%	·	?	2.6%
COc1ccccc1Cn1c(=O)c2ccccc2n2c(SCc3csc(C)n3)nnc12	19.9%	9.1%	7.0%	-6.0%	-0.9%	2.5%
Cc1ccc(C(=O)N/N=C\c2sccc2C)cn1	?	?	0.0%	?	?	14.7%
COc1ccccc1-c1nc(-c2ccccc2)nc(N2CCN(C)CC2)c1C#N	14.1µM*	-8.9%	-56.9%	0.6%	-18.6%	-8.1%
c1csc(-c2csc3nc(CN4CCOCC4)nc(NCc4ccc5c(c4)OCO5)c23)c1	17.8µM*	?	8.8%	3.0%	?	-10.8%
C=C(C)C(O)/C=C/c1ccc(OC)cc1 (stereo not given)	17.6%[10 µM]	·	·	·	5.7%[10 µM]	·
CCOC(=O)n1c(=O)[nH]c2ccc(Br)cc21	-3.6%	1.2%	14.8%	0.2%	-2.6%	3.6%
S=C(NCc1ccncc1)NC1CCCCC1	2.9%	5.2%	1.7%	-4.7%	-5.0%	-3.7%
O=C(CSc1nnc2[nH]c(=O)cc(-c3ccccc3)n12)Nc1cc(C(F)(F)F)ccc1Cl	·	-12.8%	·	·	·	·
Cc1noc(C)c1C(=O)N1CCC2(CC1)CCN(C(c1ccccc1)c1ccccc1)CC2	-26.3%	·	·	·	9.9%	·
SMILES	RORg inh	BCR signal inh	a7 integrin act	uPA generation	VP16 counter	Mito fusion yeast
CC[C@H](C)[C@H](NC(=O)[C@H](Cc1ccc(O)cc1)NC(=O)[C@@H](NC(=O)[C@@H](N)CCCN=C(N)N)C(C)C)C(=O)N[C@@H](Cc1cnc[nH]1)C(=O)N1CCC[C@H]1C(=O)N[C@@H](Cc1ccccc1)C(=O)O	1.6%	·	·	·	-5.3%	·
Cc1ccc(-c2cc(=O)c3cc(C)ccc3[nH]2)cc1	10µM*	?	-22.1%	1.12µM*	15.8µM*	8.5%
C=CCO/N=C(/CCC)C1=C(N)CC(C)(C)CC1=O	-0.2%	?	-30.3%	-4.9%	-5.8%	-3.6%
COCCN(C(=O)CSc1nnc(-c2ccncc2)n1C)c1c(N)n(CC(C)C)c(=O)[nH]c1=O	·	·	15.6%	31.9%	·	·
CC12CCC=CC1C(c1ccc(C(F)(F)F)cc1)N(Cc1ccccc1)C2=O (stereo not given)	?	·	·	·	1.7%	·
O=C1C(c2ccnc3ccccc23)=C(O)c2ccccc21	5.01µM*	-1.8%	-15.0%	-11.3%	?	-0.4%
Cc1cccc(N(Cc2ccccc2)C(=O)CCl)c1	10µM*	?	-63.6%	-20.5%	-25.1%	-18.6%
Brc1ccc(-c2nnc(-c3ccccc3Br)o2)cc1	-8.3%	6.4%	24.7%	-7.6%	-24.5%	-2.6%
CN1CCN(C(=S)c2cn(Cc3ccc(Br)cc3)c3ccccc23)CC1	25.1µM*	15.7%	-22.3%	?	-7.7%	3.3%
O=C(O)c1ccc2c(c1)-c1cc(C(=O)O)ccc1S2(=O)=O	-10.6%	-4.7%	15.2%	7.0%	4.0%	5.0%
Cc1ccc(NC(=S)c2ccccc2)cc1	11.2µM*	?	4.4%	-8.2%	?	15.2%
O=C(NC(=S)Nc1cccnc1)c1cccc(Br)c1	?	?	-16.6%	-2.9%	?	-0.6%
Cc1cccc(OCc2n[nH]c(=S)n2C2CCCCC2)c1	0.794µM*	1.9%	19.8%	-19.2%	1.26µM*	?
Cc1ccc(/C=[N+](\[O-])c2ccc(N(C)C)cc2)c2nsnc12	5.01µM*	10µM*	-61.2%	-16.4%	?	6.2%
CCC(C)c1ccc(OCc2ccc(C(=O)O)o2)cc1 (stereo not given)	14.1µM*	?	3.8%	2.6%	?	24.6%
COc1nc(-c2ccccc2)nc(C)c1CC(=O)O	0.3%	5.4%	12.9%	-5.5%	-13.1%	6.31µM*
Cc1ccc(OCc2n[nH]c(=S)n2C2CCCCC2)cc1	1.41µM*	14.9%	0.6%	11.9%	3.55µM*	26.5%
CCn1c2ccccc2c2cc(/C=N/n3cn[nH]c3=S)ccc21	1.12µM*	-7.2%	-5.2%[7.66 µM]	-8.0%	7.08µM*	-12.2%
S=c1nc(C2CCCCC2)[nH]c2ccccc12	0.631µM*	8.3%	-20.8%	1.6%	8.91µM*	-4.4%
C#CCn1cc(/C=N/Nc2nc3ccccc3[nH]2)c2ccccc21	15.8µM*	?	-15.1%	-6.8%	?	9.8%
O=C(COc1ccccc1)Nc1nccs1	12.6µM*	?	0.0%	-25.1%	?	3.4%
O=C(/C=C\c1ccco1)Oc1cccc2cccnc12	1.41µM*	?	-20.0%	-1.2%	4.47µM*	-3.5%
O=C(Nc1nc2ccccc2[nH]1)C1CC1	?	3.4%	-22.5%	-10.9%	?	2.2%
